We go through five compounds from PubChem BioAssay.

A short description of assay [1]: yeast TOR pathway RPL19A-GFP modulators, primary screen, cell-based, S. cerevisiae, multiplex flow cytometry (AID 1862; in the data active means percent of DMSO control GFP below about 86%;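 further: lower values mimic rapamycin by blocking the RPL19A rise seen in DMSO cells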). The settings on record: S. cerevisiae RPL19A-GFP strain, flow cytometry fluorescence, 3 h; at 10 µM; stronger effect = lower value.
Assay [2] in a line: modulators of MEP2-GFP levels in yeast, primary screen, S. cerevisiae, multiplex flow cytometry (AID 1867;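 active means GFP response, as percent of the DMSO control, above the screen-wide mean plus 3 SD, about 139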;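 further: median GFP channel fluorescence of barcode-gated MEP2-GFP cells measured by flow cytometry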). The following applies: S. cerevisiae MEP2-GFP strain, 3 h, at 10 µM, stronger effect = higher value, 100% means same as DMSO wells.
Assay [3] can be described thus: modulators of CIT2-GFP expression in yeast, primary screen, S. cerevisiae, GFP fusion, multiplex flow cytometry (AID 1870;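 active means percent response above a set limit, the screen-wide mean plus 3 SD, cut at about 130% in these data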;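 further: barcoded CIT2-GFP strain pooled with four other GFP strains with rapamycin as positive control; median GFP fluorescence per well over plate mean of DMSO wells so 100% = DMSO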). The settings on record: 3 h, at 10 µM, stronger effect = higher value. A general note: In flow cytometry, cells or beads pass a laser one at a time.
Assay [4] is described as follows: modulators of LAP4-GFP expression in yeast, primary screen, S. cerevisiae, multiplex flow cytometry (AID 1873). The settings on record: 3 h, at 10 µM, stronger effect = higher value.
Assay [5] in a line: modulators of AGP1-GFP expression in yeast TOR pathway, primary screen, cell-based, multiplex flow cytometry, S. cerevisiae (AID 1887;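 active means GFP signal above the screen-wide mean plus 3 SD, that is over about 124.5% of the solvent control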;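 further: AGP1-GFP fusion strain of S. cerevisiae within a five-strain barcoded multiplex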). The settings on record: 3 h, at 10 µM, stronger effect = higher value.
The nature of assay [6]: inhibitors of CD8+ T cell-vesicle binding, pilot screen, LFA-1/ICAM-1 modulator project, MLPCN validation set, flow cytometry (AID 2523;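 active means response below a set limit, under 55% cells CD8-positive and vesicle-bound, and CD8 cells' 90th-percentile brightness under 279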;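 on vesicle binding response: mean PE anti-B7-1 fluorescence of CD8+ cells relative to row control; 100% = QL9-loaded vesicles with DMSO vehicle in the same plate row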). The settings on record: 2C mouse CD8+ T cells, at 7 µM, stronger effect = lower value; double positive events: measured here: CD8+/vesicle+ event percentage.
In assay [7] the target is Integrin beta-1 (Homo sapiens) + Integrin alpha-4 (Homo sapiens) (UniProt P13612+P05556). The assay can be described thus: inhibition of HUTS-21 binding to VLA-4, pilot screen, VLA-4 allosteric modulator project, U937 cells, HUTS-21 mAb, flow cytometry, validation set (AID 2674;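 active means inhibition above 50%, about 3 SD of the validation set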;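 further: antibody binding induced by the VLA-4 ligand LDV present at three times its Kd; 0% = LDV ligand with antibody and no compound and 100% = antibody without LDV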). The settings on record: HUTS-21 LIBS mAb binding, at 6.7 µM, stronger effect = higher value, binding induced by LDV ligand.

Assay [8] is described as follows: superoxide lowering in aged yeast cells, pilot screen, validation compound set (AID 2706;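 active means superoxide response below 65% of plate, a cut near 3 SD across the whole screen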;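 further: yeast exposed to compound for one week at 30 degrees C before staining; 100% = mean of all compound wells on the same plate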). The following applies: S. cerevisiae aging, superoxide DHE fluorescence; at 10 µM, stronger effect = lower value.
Assay [9] concerns the target Beta-adrenergic receptor kinase 1 (Homo sapiens) (UniProt P25098). The assay can be described thus: GRK2 binders displacing RNA aptamer, biochemical, validation, human GRK2, bead flow cytometry (AID 488806;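 active means aptamer binding inhibition above 30%, about 3 SD of noise from non-fluorescent compounds; inactive means inhibition at or below 30%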). The settings on record: bead-bound GRK2, FAM-aptamer displacement, at 10 µM, stronger effect = higher value.
Assay [10] concerns the target AP-2 complex subunit beta (Homo sapiens) (UniProt P63010). The assay can be described thus: inhibitors of arrestin peptide binding to AP2, pilot screen, biochemical, validation set, GST-AP2 beads, flow cytometry (AID 504541;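 active means inhibition above 54%, about 3 SD of non-fluorescent compounds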;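 further: AP2 carries R879A mutation and is captured from E. coli lysate; bead-bound FITC arrestin peptide fluorescence measuring arrestin peptide binding to AP2; 0% = DMSO wells and 100% = excess unlabeled arrestin peptide control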). The following applies: FITC arrestin peptide, at 10 µM, stronger effect = higher value, AP2 beta2 appendage fragment, R879A mutant.
The nature of assay [11]: yeast V-ATPase proton transport modulators, S. cerevisiae, pHLuorin, HTS validation (AID 504600; in the data active means response above about 15%;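 further: plate controls were DMSO for no effect and reference compound for full effect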). The settings on record: S. cerevisiae pHLuorin cytosolic pH, at 10 µM, stronger effect = higher value.
For assay [12], the system named is anti-desmoglein-3 scFv antibody binding to human DSG3. Nature of the assay: inhibitors of anti-DSG3 scFv binding to DSG3, pilot screen, biochemical, validation compound set, bead-based, flow cytometry (AID 588368;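 active means binding below the plate cutoff, the plate median minus 3 SD, with a reading above zero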;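 further: signal is the median channel fluorescence of bead-bound GFP antibody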). The following applies: Protein G beads, DSG3-Fc, scFv-GFP binding, at 10 µM, stronger effect = lower value.
Assay [13] in a line: inhibitors of fungal efflux pumps CDR1, CDR2, MDR1, pilot screen, validation compound set, multiplex, phenotypic (AID 588506;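 active means efflux inhibition above 0.42, the validation set average plus 4 SD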;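 further: Nile Red retained in cells so higher fluorescence means more efflux inhibition; 0 = negative control wells and 1 = enniatin B 25 µM full block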). The following applies: S. cerevisiae pump-expressing triplex, Nile Red efflux flow cytometry; at 10 µM; stronger effect = higher value; the pumps come from Candida albicans.
Assay [14] has as its target ATP-binding cassette sub-family B member 6 (Homo sapiens) (UniProt Q9NP58). The assay can be described thus: ABCB6 transporter inhibitors, pilot screen, K562-ABCB6 cells, flow cytometry, validation set (AID 588550;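 active means inhibition above the screen-wide mean plus 3 SD, about 51%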;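 further: 0% = DMSO wells and 100% = benzethonium chloride 70 µM positive control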). The following applies: K562-ABCB6 porphyrin accumulation, 1 h, at 10 µM, stronger effect = higher value.
Assay [15] in a line: promoters of myeloid differentiation in arrested cells, primary screen, cell-based, GFP/MAC1 double positive, flow cytometry, validation set (AID 588685;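 active means differentiation response of at least 50%, scaled between solvent and reference control, from cells with both markers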;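 further: compound exposure lasts four days before antibody staining and flow analysis; 0% = DMSO wells and 100% = 5 µM fulvestrant positive control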). The settings on record: ER-HoxA9 marrow cells, stronger effect = higher value, normalized: vehicle 0, fulvestrant 100.

Molecules are shown by their SMILES. Inconclusive results are not listed. Activity calls are given as the source filed them.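 How the source made its calls, unless noted: active means GFP signal, as percent of the solvent control, above the screen mean plus 3 SD, about 149; inconclusive means no reading because the compound's own fluorescence upset strain identification; inactive means the rest.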

Chain of Integrin beta-1 (Homo sapiens) + Integrin alpha-4 (Homo sapiens) (P05556 whole entry, looked up): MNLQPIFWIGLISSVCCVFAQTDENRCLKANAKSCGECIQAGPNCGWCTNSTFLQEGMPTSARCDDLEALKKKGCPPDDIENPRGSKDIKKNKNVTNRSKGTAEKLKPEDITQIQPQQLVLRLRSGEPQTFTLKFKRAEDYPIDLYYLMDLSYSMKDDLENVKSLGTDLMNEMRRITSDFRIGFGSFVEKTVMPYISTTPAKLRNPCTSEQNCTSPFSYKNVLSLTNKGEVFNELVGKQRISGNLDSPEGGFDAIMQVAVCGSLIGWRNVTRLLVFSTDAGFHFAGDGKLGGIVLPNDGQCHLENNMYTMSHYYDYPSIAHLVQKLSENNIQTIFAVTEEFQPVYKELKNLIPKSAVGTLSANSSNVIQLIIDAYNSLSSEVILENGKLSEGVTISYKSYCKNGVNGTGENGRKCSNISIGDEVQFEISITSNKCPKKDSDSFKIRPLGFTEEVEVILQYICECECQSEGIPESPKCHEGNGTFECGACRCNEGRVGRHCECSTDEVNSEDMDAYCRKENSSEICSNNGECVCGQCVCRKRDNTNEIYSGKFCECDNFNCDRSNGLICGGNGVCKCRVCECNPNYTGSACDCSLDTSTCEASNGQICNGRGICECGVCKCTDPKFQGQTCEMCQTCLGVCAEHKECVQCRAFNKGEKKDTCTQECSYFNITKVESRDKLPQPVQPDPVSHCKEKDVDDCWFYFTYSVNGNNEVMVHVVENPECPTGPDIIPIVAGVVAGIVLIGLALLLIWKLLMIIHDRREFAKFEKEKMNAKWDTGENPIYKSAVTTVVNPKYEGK
Chain of Integrin beta-1 (Homo sapiens) + Integrin alpha-4 (Homo sapiens) (P13612 whole entry, looked up): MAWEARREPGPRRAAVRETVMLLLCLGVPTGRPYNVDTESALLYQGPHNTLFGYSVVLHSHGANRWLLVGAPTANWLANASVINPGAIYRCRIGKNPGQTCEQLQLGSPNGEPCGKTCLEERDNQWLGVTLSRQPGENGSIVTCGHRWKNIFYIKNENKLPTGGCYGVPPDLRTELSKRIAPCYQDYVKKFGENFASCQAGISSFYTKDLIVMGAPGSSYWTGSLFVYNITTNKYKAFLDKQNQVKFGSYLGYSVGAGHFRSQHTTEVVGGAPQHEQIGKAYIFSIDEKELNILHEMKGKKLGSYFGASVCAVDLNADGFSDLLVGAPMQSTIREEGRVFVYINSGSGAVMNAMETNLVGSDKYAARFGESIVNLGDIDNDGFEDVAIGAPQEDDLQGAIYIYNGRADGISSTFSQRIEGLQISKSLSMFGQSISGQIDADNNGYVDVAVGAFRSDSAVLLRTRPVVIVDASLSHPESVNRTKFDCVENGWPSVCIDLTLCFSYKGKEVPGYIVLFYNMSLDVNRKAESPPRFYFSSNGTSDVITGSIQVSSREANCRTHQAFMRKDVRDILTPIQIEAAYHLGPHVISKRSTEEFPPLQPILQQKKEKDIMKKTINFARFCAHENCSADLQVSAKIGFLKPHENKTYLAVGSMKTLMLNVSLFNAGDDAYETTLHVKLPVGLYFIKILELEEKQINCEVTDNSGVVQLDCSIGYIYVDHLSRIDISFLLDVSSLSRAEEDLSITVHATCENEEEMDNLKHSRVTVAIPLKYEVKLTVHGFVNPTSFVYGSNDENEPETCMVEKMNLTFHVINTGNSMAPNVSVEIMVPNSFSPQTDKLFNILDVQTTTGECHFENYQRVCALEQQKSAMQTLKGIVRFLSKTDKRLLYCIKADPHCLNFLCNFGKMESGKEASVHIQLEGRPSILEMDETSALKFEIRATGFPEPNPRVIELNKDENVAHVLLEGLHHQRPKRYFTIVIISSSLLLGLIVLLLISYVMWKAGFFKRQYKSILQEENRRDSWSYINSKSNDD
Chain of ATP-binding cassette sub-family B member 6 (Homo sapiens) (Q9NP58 whole entry, looked up): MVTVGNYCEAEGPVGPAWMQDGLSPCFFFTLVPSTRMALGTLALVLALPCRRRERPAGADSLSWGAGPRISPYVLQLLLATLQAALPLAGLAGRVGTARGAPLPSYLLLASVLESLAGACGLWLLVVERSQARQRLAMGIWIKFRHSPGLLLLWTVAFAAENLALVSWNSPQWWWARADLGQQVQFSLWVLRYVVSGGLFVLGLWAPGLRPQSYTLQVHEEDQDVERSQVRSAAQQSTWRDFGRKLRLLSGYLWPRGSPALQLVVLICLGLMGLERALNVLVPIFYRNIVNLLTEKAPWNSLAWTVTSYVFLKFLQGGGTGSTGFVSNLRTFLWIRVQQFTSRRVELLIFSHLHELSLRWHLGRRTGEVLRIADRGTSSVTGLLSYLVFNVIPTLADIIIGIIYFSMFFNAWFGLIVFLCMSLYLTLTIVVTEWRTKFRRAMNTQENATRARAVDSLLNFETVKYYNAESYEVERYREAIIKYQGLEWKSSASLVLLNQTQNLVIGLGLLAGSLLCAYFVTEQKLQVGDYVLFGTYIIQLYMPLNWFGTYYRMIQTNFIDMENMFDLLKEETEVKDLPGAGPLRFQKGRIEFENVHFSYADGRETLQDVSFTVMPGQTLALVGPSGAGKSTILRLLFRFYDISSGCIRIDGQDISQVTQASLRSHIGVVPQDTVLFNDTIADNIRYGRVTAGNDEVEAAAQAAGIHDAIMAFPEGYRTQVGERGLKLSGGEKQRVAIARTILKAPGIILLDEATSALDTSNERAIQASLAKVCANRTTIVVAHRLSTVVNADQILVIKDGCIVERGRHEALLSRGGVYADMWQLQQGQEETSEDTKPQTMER
Chain of Beta-adrenergic receptor kinase 1 (Homo sapiens) (P25098 whole entry, looked up): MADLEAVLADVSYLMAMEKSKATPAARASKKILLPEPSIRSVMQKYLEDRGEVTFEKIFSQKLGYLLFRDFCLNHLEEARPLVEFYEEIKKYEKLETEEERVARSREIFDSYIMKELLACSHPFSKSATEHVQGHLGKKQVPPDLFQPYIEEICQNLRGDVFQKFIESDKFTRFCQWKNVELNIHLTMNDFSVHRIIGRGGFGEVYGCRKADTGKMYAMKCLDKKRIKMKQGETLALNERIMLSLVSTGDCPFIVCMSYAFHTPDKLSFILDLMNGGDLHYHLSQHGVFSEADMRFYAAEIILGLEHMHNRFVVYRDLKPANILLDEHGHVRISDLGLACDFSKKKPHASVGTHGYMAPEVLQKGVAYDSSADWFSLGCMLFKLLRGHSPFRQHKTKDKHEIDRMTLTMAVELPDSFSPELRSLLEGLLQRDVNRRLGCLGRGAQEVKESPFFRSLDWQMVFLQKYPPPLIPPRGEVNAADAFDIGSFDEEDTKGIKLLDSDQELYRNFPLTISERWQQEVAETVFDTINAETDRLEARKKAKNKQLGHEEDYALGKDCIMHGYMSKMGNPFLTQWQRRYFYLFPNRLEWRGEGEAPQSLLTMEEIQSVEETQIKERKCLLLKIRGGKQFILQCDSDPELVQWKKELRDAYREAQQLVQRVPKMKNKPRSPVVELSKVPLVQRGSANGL
Chain of AP-2 complex subunit beta (Homo sapiens) (P63010 whole entry, looked up, the tested form may be a part, one chain of several): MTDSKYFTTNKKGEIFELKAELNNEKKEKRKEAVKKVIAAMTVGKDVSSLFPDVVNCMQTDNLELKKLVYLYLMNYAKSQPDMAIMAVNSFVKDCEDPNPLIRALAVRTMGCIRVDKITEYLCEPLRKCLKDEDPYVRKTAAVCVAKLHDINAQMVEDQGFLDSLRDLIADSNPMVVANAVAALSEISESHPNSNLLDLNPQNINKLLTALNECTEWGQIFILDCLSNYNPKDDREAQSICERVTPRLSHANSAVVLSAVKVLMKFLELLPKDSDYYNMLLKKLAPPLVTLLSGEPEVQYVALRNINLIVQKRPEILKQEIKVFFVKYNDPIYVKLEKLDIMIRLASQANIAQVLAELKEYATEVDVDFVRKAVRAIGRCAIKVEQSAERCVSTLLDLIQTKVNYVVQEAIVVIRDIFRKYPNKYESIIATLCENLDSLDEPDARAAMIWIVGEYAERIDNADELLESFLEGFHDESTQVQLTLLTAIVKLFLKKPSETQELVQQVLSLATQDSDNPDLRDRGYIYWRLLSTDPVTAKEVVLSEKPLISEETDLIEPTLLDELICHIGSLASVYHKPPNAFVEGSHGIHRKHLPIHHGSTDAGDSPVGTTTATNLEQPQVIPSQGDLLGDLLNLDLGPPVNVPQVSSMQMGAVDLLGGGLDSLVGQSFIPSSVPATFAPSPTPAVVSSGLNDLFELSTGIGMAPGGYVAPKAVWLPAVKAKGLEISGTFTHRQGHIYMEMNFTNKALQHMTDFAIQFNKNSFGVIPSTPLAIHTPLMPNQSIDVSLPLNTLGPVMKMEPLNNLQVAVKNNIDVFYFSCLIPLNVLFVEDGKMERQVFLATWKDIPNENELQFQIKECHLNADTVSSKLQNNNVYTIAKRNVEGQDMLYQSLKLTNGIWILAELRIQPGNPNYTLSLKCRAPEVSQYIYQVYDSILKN

What is called inhibition is the relative decrease from the control value, in per cent. Take `Cc1ccccc1-c1coc2cc(O)ccc2c1=O`: the percent of DMSO control GFP in [1] is 98.5% (inactive). Also, the figures for the GFP response vs DMSO in [2] and in assay [4] were 96.9% (inactive) and 116% (inactive), respectively. Further, in assay [3], the percent response of DMSO control is 90% (inactive). The GFP response, % of DMSO in assay [5] was 97.3% (inactive). Moreover, the double positive events in [6] stood at 60.2%. For the same compound, in assay [6], the vesicle binding response was 187% (inactive). For the same compound, the values for the inhibition in assay [7], in assay [10] and in assay [14] were -21.7% (inactive), 30.2% (inactive) and 8% (inactive), respectively. For the same compound, in assay [8], the superoxide response (% of plate) was 89.2% (inactive). Also, in assay [9], the aptamer binding inhibition is 4% (inactive). In addition, in [11], the response was 0.4% (inactive). Further, the binding (% of control) in assay [12] is 99.1% (inactive). The efflux inhibition (fraction of control) in assay [13] is -0.05 (inactive). In assay [15], the differentiation response is -14.7% (inactive).

As for `CC(COc1ccccc1)NC(C)C(O)c1ccc(O)cc1` (stereo not given), in [1], the percent of DMSO control GFP was 104% (inactive). Besides, the GFP response vs DMSO in assay [2] was 101% (inactive); in assay [4] it was 103% (inactive). Further, the percent response of DMSO control in [3] is 111% (inactive). The GFP response, % of DMSO in assay [5] is 108% (inactive). The double positive events in [6] was determined as 55.7%. Besides, the vesicle binding response in assay [6] is 203% (inactive). The figures for the inhibition in assay [7], in assay [10] and in assay [14] were -496% (inactive), 37.9% (inactive) and 9% (inactive), respectively. In addition, in assay [8], the superoxide response (% of plate) is 107% (inactive). Also, in assay [9], the aptamer binding inhibition is -1% (inactive). Besides, in assay [11], the response is -3.92% (inactive). The binding (% of control) in assay [12] was 100% (inactive). In addition, the efflux inhibition (fraction of control) in assay [13] is -0.05 (inactive). The differentiation response in assay [15] was -19.6% (inactive).

`CC(C)CCOCC(=O)Nc1cccc(C(=O)O)c1`: in assay [1], the percent of DMSO control GFP is 99.5% (inactive). Also, the values for the GFP response vs DMSO in [2] and in [4] were 107% (inactive) and 95.4% (inactive), respectively. Also, the percent response of DMSO control in [3] was 98.8% (inactive). For the same compound, the GFP response, % of DMSO in [5] was 99.7% (inactive). In [6], this compound came in with a double positive events of 59.8%. Further, in assay [6], the vesicle binding response was 174% (inactive). In addition, the inhibition is 10.9% (inactive) in [7], 41.3% (inactive) in assay [10] and 3% (inactive) in [14]. For the same compound, in [8], the superoxide response (% of plate) was 110% (inactive). Also, in assay [9], the aptamer binding inhibition was 1% (inactive). Moreover, the response in assay [11] was -5.9% (inactive). In addition, in assay [12], the binding (% of control) was 103% (inactive). In assay [13], the efflux inhibition (fraction of control) is -0.12 (inactive). In assay [15], the differentiation response is 11.1% (inactive).

As for `CC1=CC(C)(C)N2C(=O)C3(NCCc4c3[nH]c3ccccc43)c3cc(C)cc1c32` (stereo not given), in assay [1], the percent of DMSO control GFP was 103% (inactive). In addition, the GFP response vs DMSO in assay [2] is 98.9% (inactive); in [4], 82.3% (inactive). Moreover, in assay [3], the percent response of DMSO control was 99.8% (inactive). In addition, the GFP response, % of DMSO in assay [5] was 93.6% (inactive). The double positive events in assay [6] was 63%. In [6], the vesicle binding response was 162% (inactive). For the same compound, the inhibition was 22.1% (inactive) in assay [7], -4.18% (inactive) in assay [10] and 4% (inactive) in assay [14]. In addition, the superoxide response (% of plate) in assay [8] is 97.3% (inactive). In [9], the aptamer binding inhibition was -3% (inactive). Moreover, the response in [11] is 3.88% (inactive). For the same compound, the binding (% of control) in [12] is 104% (inactive). In [13], the efflux inhibition (fraction of control) is 0.41 (inactive). In addition, the differentiation response in assay [15] was -5.05% (inactive).

For the compound `NCCCC(=O)O`, in assay [1], the percent of DMSO control GFP was 97.8% (inactive). In addition, the GFP response vs DMSO in [2] is 99.9% (inactive); in assay [4], 103% (inactive). In addition, in assay [3], the percent response of DMSO control was 95.9% (inactive). For the same compound, the GFP response, % of DMSO in assay [5] is 96.7% (inactive). For the same compound, the double positive events in assay [6] is 57.8%. Further, in assay [6], the vesicle binding response is 192% (inactive). Besides, the figures for the inhibition in [7], in assay [10] and in assay [14] were 10.9% (inactive), 2.65% (inactive) and -31% (inactive), respectively. Moreover, the superoxide response (% of plate) in assay [8] was 103% (inactive). Also, in assay [9], the aptamer binding inhibition is 0% (inactive). For the same compound, the response in [11] was -1.76% (inactive). The binding (% of control) in [12] was 99.8% (inactive). In [13], the efflux inhibition (fraction of control) is 0.94 (active). In addition, the differentiation response in [15] is -13.1% (inactive).
